OPRM1-OPRD1 inv: inverse agonists of MOR-DOR heterodimerization, primary screen, cell-based, luminescence | inhibition, % at 9.3 µM | Mu-type opioid receptor (Homo sapiens) + Delta-type opioid receptor (Homo sapiens), … | cell-based MOR-DOR heterodimer luminescence, inverse agonism | hit rate 0.21% among 340,000; in the data active means inhibition above about 22%, passing the limit was not always enough
HTR5A ag ctr: HTR5A agonists in luminescence cell assay, primary screen, counter-screen for OPRM1-OPRD1 heterodimer agonist project, full-deck HTS. activation, % at 9.3 µM. cell-based. AID 504692, 2011. hit rate 0.61% among 340,000. 5-hydroxytryptamine receptor 5A (Homo sapiens), P47898; in the data active means activation mostly above about 9.5%, no sharp cut-off; inactive means mostly below about 7.6%
OPRM1-OPRD1 ag: agonists of OPRM1-OPRD1 heterodimerization, primary screen, cell-based, luminescence; cells; activation, % at 9.3 µM; hit rate 0.3% among 340,000
HTR5A inv ctr: HTR5A inverse agonists in luminescence cell assay, primary screen, counter-screen for OPRM1-OPRD1 heterodimer inverse agonist project, full-deck HTS; HTR5A cell line, inverse agonism; inhibition, % at 9.3 µM; hit rate 0.083% among 340,000; AID 504634, 2011; in the data active means inhibition mostly above about 23%, no sharp cut-off; inactive means mostly below about 18%
MOR-DOR ag conf: agonists of MOR-DOR heterodimerization, confirmation, cell-based, luminescence. shares compounds with OPRM1-OPRD1 ag. cells, luminescence complementation. activation, % at 9.3 µM. hit rate 45% among 830
HTR5A ag counter: HTR5A agonists in cells, counter-screen for OPRM1-OPRD1 heterodimer agonist project, cell-based, luminescence; shares compounds with OPRM1-OPRD1 ag; HTR5A agonist counterscreen; hit rate 8% among 830; activation, % at 9.3 µM; in the data active means activation above about 17%
Numbers stand for hits; n = inactive; x = no result given. Hits are enriched below; roughly 1.1% of the tested compounds scored in any of these assays. Unless noted, no stated cut-off is given here; in the data, active means activation above about 18%; inactive means the rest.

SMILES | OPRM1-OPRD1 inv | HTR5A ag ctr | OPRM1-OPRD1 ag | HTR5A inv ctr | MOR-DOR ag conf | HTR5A ag counter
COc1ccc2c(Cl)c(-c3nnc4n3CCCCC4)sc2c1 | n | n | 81 | n | n | n
CN1CCN(c2ccc(NC(=O)COc3cccc4ccccc34)cc2)CC1 | n | n | 25.2 | n | n | 38.9
CC(=O)Nc1ccc(NC(=O)C(=O)NCC(c2ccco2)N2CCc3ccccc3C2)cc1 (stereo not given) | n | n | 21 | n | 22 | n
CC1=C(C)/C(=N\OS(=O)(=O)c2ccc(C)cc2)C=CC1=O | n | n | 50 | n | n | 54
OC(c1cc(-c2ccc(Cl)cc2)nc2ccccc12)C1CCCCN1 (stereo not given) | n | n | n | n | x | x
CCCC(=O)Nc1ccc(C(=O)COC(=O)c2cc(C)oc2C)cc1 | n | n | n | n | x | x
Cn1cc([N+](=O)[O-])c(C(=O)n2cccn2)n1 | n | n | n | n | x | x
COc1ccc2c(=O)c(-c3cnn(-c4ccccc4)c3)c(C)oc2c1 | n | n | n | n | x | x
Cc1ccc(C)c(OCC(=O)N(Cc2ccccc2)c2c(N)n(Cc3ccccc3)c(=O)[nH]c2=O)c1 | n | n | n | n | x | x
Cc1occc1C(=O)N/N=C/c1ccc(-c2ccccc2)cc1 | n | n | 19.9 | n | 60.2 | n
FC(F)(F)c1cnc(Nc2ccc(N3CCOCC3)cc2)c(Cl)c1 | n | n | 28.1 | n | n | n
Cc1ccc(NC(=O)N2CCCC2C(=O)Nc2c(C)cc(C)cc2C)cc1 (stereo not given) | n | n | n | n | x | x
Cc1ccc(C)c(-n2cc(CNC(C)Cn3cncn3)c(-c3ccccc3)n2)c1 (stereo not given) | n | n | 39.5 | n | 36.3 | n
CC[C@@H](C)[C@@H]1CN([C@@H](C)CN2CCC[C@H]2CN2C(N)=NC[C@@H]2Cc2ccccc2)C(=N)N1CCc1ccc(Cl)c(Cl)c1 | n | n | n | n | x | x
COc1ccc2[nH]c3c(=O)n(/N=C/[C@H]4C(C)C=C(C)CC4C)c(=O)[nH]c3c2c1 (stereo not given in full) | n | n | 54 | n | 39 | n
Cc1cccc(NC(=S)NCC(c2cccnc2)N(C)C)c1C (stereo not given) | n | n | 416 | n | 412 | n
O=C(NCc1ccccc1Br)c1ccncc1 | n | n | n | n | x | x
CCN(CC)S(=O)(=O)c1ccc(C(=O)Nc2cccc(C)c2)cc1 | n | n | n | n | x | x
CCOc1ccc(CN(C(=O)c2oc3cc(C)ccc3c2C)C2CCS(=O)(=O)C2)cc1 (stereo not given) | n | n | n | n | x | x
CCCC(C)C(=O)Nc1ncc(S(=O)(=O)c2ccc([N+](=O)[O-])cc2)s1 (stereo not given) | n | n | 21 | n | n | n
Cc1ccc(N(CC(=O)Nc2c(C)n(C)n(-c3ccccc3)c2=O)S(C)(=O)=O)c(C)c1 | n | n | n | n | x | x
Cc1ccc(C)c(CN2C(=O)c3ccccc3S(=O)c3ccc(C(=O)N4CCN(c5ccccn5)CC4)cc32)c1 (stereo not given) | n | n | 27 | n | n | n
C=CCn1c(O)c(C2=c3ccccc3=NC2=O)sc1=Nc1ccc(O)cc1 | n | n | 38 | n | n | n
COc1ccc2cc3cc(C(=O)NC(C)C)oc3nc2c1 | n | n | n | n | x | x
CN(C)C(CNC(=O)c1ccc2nc[nH]c2c1)c1ccccc1 (stereo not given) | n | n | 25 | n | n | n
SMILES | OPRM1-OPRD1 inv | HTR5A ag ctr | OPRM1-OPRD1 ag | HTR5A inv ctr | MOR-DOR ag conf | HTR5A ag counter
O=C(C[n+]1cnn(CC(=O)c2ccc(Cl)cc2Cl)c1)c1ccc([N+](=O)[O-])cc1 | n | n | 54.4 | n | n | n
CCOC(=O)C1=C(c2ccccc2)NC(=O)NC1c1ccc(O)c(Cl)c1 (stereo not given) | n | 31.5 | 103.0 | n | 82.1 | 28.0
C/C(=N\Nc1ccc(S(=O)(=O)N2CCCCC2)cn1)c1cccc(Br)c1 | n | n | n | n | x | x
COc1ccc(OCC(O)CNC(C)c2ccccc2)cc1 (stereo not given) | n | n | n | n | x | x
O=C(O)C(C1CCCCC1)C1(O)CCCC1 (stereo not given) | n | n | n | n | x | x
CCN(CC)c1ccc(/C=C2\C(=O)c3ccc(C(=O)O)cc3C2=O)cc1 | n | n | 21.1 | n | n | n
Cc1cc(/C=C\c2ccc3cc(N(C)C)ccc3[n+]2C)c(C)n1-c1ccccc1 | n | n | 48 | n | n | n
O=S(Cc1ccc(Cl)cc1)c1ccccc1 (stereo not given) | n | n | n | n | x | x
CNC(=O)/C(C#N)=C/c1ccc(-c2ccc(OC)cc2[N+](=O)[O-])o1 | n | n | 19 | n | n | n
Cc1[nH]c(=O)[nH]c(=O)c1S(=O)(=O)Nc1ccc(Br)cc1F | n | n | n | n | x | x
Oc1ccc(-c2csc(Nc3ncccn3)n2)cc1 | n | n | 23 | n | n | n
CCCN1CCC(=O)N([C@H](COc2ccccc2)Cc2ccccc2)CC1 | n | n | n | n | x | x
Cc1ccc(-n2cc(CNC(C)c3cnn(C)c3)c(-c3ccc(F)cc3)n2)cc1 (stereo not given) | n | n | 366.0 | n | 439.8 | n
COc1ccc(C2NN=C(c3c[nH]c4ccccc34)C2O)cc1 (stereo not given) | n | n | n | n | x | x
CC(Nc1c[nH]c(=O)[nH]c1=O)c1ccccc1 (stereo not given) | n | n | n | n | x | x
COc1cccc(-c2nc(NCc3ccco3)c3ccccc3n2)c1O | n | n | 26 | n | n | 24
Cc1sc(NC(=S)NC(=O)C2CCCCC2)c(C(N)=O)c1C | n | n | 18.9 | n | 21.0 | n
CCN1CCN(Cc2ccc(NC(=O)c3ccc(C)c(NC(=O)c4c[nH]c5cc(C(F)(F)F)ccc5c4=O)c3)cc2C(F)(F)F)CC1 | n | n | 46.7 | n | 39.2 | n
Oc1ccc(-c2c(C3=CCCCC3)sc3ccccc23)cc1 | n | n | n | n | x | x
CC(C)C[C@@H](CN)NC(=O)c1nc[nH]c1C(=O)N[C@@H](C)C(=O)CNC[C@H](CC(C)C)NC(=O)c1nc[nH]c1C(=O)N[C@@H](Cc1ccccc1)C(=O)O | n | n | n | n | x | x
Cc1ccc2nc(Cl)c3nnnn3c2c1 | 38 | n | n | n | x | x
COc1ccc(C2NCCc3c2[nH]c2ccccc32)cc1COc1ccc(F)cc1 (stereo not given) | n | n | 20 | n | 24 | n
O=S(=O)(NC1CC1)c1ccc(S(=O)(=O)N2CCCC3(CCCCC3)C2)cc1 | n | n | 39.5 | n | 31.9 | n
O=[N+]([O-])c1ccc(SNc2ccccc2)c([N+](=O)[O-])c1 | n | n | 19.8 | n | n | n
COC(=O)C1=C(C)N(CC2CC2)C(=NCc2cccc(C(F)(F)F)c2)N[C@H]1c1ccccc1 | n | n | n | n | x | x
